# Measurements from PubChem BioAssay (NCATS).
# Several values for one entry are separate records, joined by “and”; a condition that tells them apart may be missing. Equal values may be shown once. Results filed as inconclusive are left out. Activity calls are given as the source filed them. Unless noted, calls follow the shape of the dose curve; as a rule, active = well fitted curve in the direction sought with a large enough effect in the repeat runs; inconclusive = weak or mixed curves; inactive = no such curve, though single readings can be large; an effect the other way counts as inactive or inconclusive.
# Assay: qHTS assay for small molecule antagonists of the retinoid-related orphan receptor gamma (ROR-gamma) signaling pathway - cell viability counter screen (AID 720652);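 also: CHO reporter cells with doxycycline-induced ROR-gamma expression; compound exposure lasted 16 hr before ATP read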
# Details: RORgamma reporter cell line viability counter screen; series mostly up to 92.2 µM
# Procedure, shortened: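 Cytotoxicity is quantified via intracellular ATP (CellTiter-Glo luminescence) in doxycycline-induced CHO ROR response element-luciferase reporter cells treated with compound for 16 hr at 37 C, 5% CO2.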
# % is scaled to controls: 0 for no effect and ±100 for the full control effect.
row,SMILES,Potency
1,Brc1ccccc1,inactive
2,CCOP(=S)(OCC)SCSC(C)(C)C,inactive
3,C=C(C)C#N,inactive
4,CCSC(=O)Cl,inactive
5,Cc1cccc([N+](=O)[O-])c1,inactive
6,Nc1c(Cl)c(Cl)nc(C(=O)O)c1Cl,inactive
7,CC(C)(C)OOC(C)(C)C,inactive
8,C=C(C)C(=O)OCC1CO1 (stereo unspecified),inactive
9,Cc1ccc([N+](=O)[O-])cc1C,inactive
10,O=[N+]([O-])c1ccc(Cl)c(Cl)c1,inactive
11,C=CC(=C)C,inactive
12,Cc1ccc2ccccc2c1,inactive
13,Clc1ccc2ccccc2c1,inactive
14,[O-][Br+2]([O-])O,inactive
15,Clc1nc(Cl)nc(Nc2ccccc2Cl)n1,inactive
16,C=CCOC(=O)c1ccccc1N,inactive
17,C=CC(N)=O,inactive
18,CC(C)(c1ccccc1)c1ccc(O)cc1,inactive
19,CCN(CC)c1ccccc1,inactive

row,SMILES,Potency
1,S=C=Nc1cccc2ccccc12,inactive
2,N#CCCCl,inactive
3,O=NN(CCO)CCO,inactive
4,Cc1ccccc1N,inactive
5,C=CCOC(C)=O,inactive
6,CCCC(=O)Cl,inactive
7,NC(=S)Nc1ccccc1,inactive
8,O=C(Cl)/C=C/C(=O)Cl,inactive
9,C=C(Cl)Cl,inactive
10,ClCBr,inactive
11,COc1ccc(C=O)cc1OC,inactive
12,C=CC(=O)OCC,inactive
13,c1nc[nH]n1,inactive
14,c1ccc2c(c1)CCCC2,inactive
15,CCCSC(=O)Cl,inactive
16,Clc1cccc(C(Cl)(Cl)Cl)n1,inactive
17,O=NN(c1ccccc1)c1ccccc1,inactive
18,C1CCC2CCCCC2C1 (stereo unspecified),inactive
19,CC(O)CCl (stereo unspecified),inactive

# Assay: qHTS assay for small molecule agonists of the antioxidant response element (ARE) signaling pathway measured by Nrf2-dependant transcriptional activity - cell viability counter screen (AID 720653)
# Details: ARE-bla HepG2 viability, CellTiter-Glo ATP luminescence, 16 h; hits give low values
# Procedure, shortened: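 ARE-bla HepG2 cells (2,000/well) rested 5 hrs at 37C/5% CO2, then exposed to compounds in DMSO for 16 hrs. Viability was read in the same wells as intracellular ATP by luminescence, 30 min at room temperature after reagent addition.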
row,SMILES,max response
1,Brc1ccccc1,-10.2% (inactive) and 1.06% (inactive)
2,CCOP(=S)(OCC)SCSC(C)(C)C,-1.33% (inactive) and 1.99% (inactive)
3,C=C(C)C#N,-12.2% (inactive) and -0.888% (inactive)
4,CCSC(=O)Cl,0.254% (inactive)
5,Cc1cccc([N+](=O)[O-])c1,-0.821% (inactive) and -5.67% (inactive)
6,Nc1c(Cl)c(Cl)nc(C(=O)O)c1Cl,5.28% (inactive) and -6.28% (inactive) and -12.8% (inactive)
7,CC(C)(C)OOC(C)(C)C,-1.66% (inactive)
8,C=C(C)C(=O)OCC1CO1 (stereo unspecified),1.28% (inactive)
9,Cc1ccc([N+](=O)[O-])cc1C,4.05% (inactive) and -7% (inactive)
10,O=[N+]([O-])c1ccc(Cl)c(Cl)c1,-14.5% (inactive)
11,C=CC(=C)C,-2.67% (inactive)
12,Cc1ccc2ccccc2c1,-3.38% (inactive)
13,Nc1ccccc1Cl,8.24% (inactive)
14,Clc1ccc2ccccc2c1,4.36% (inactive)
15,[O-][Br+2]([O-])O,3.23% (inactive) and -1.6% (inactive)
16,Clc1nc(Cl)nc(Nc2ccccc2Cl)n1,-2.86% (inactive) and -6.99% (inactive)
17,OCC1CO1 (stereo unspecified),-5.57% (inactive) and 1.53% (inactive)
18,C=CCOC(=O)c1ccccc1N,4.08% (inactive)
19,C=CC(N)=O,-3.97% (inactive) and 4.84% (inactive) and 3.74% (inactive)
20,CC(C)(c1ccccc1)c1ccc(O)cc1,9.52% (inactive) and -12.4% (inactive)

row,SMILES,max response
1,CCN(CC)c1ccccc1,7.99% (inactive)
2,S=C=Nc1cccc2ccccc12,-2.47% (inactive)
3,N#CCCCl,4.67% (inactive) and 7.37% (inactive)
4,O=NN(CCO)CCO,-8% (inactive)
5,Cc1ccccc1N,-8.44% (inactive) and 1.06% (inactive)
6,C=CCOC(C)=O,-12.1% (inactive)
7,CCCC(=O)Cl,18.2% (inactive)
8,NC(=S)Nc1ccccc1,-3.66% (inactive) and 8.32% (inactive) and -3.85% (inactive)
9,O=C(Cl)/C=C/C(=O)Cl,3.07% (inactive)
10,C=C(Cl)Cl,-2.66% (inactive)
11,ClCBr,-6.45% (inactive)
12,COc1ccc(C=O)cc1OC,-2.79% (inactive) and -2.46% (inactive)
13,C=CC(=O)OCC,-9.08% (inactive)
14,c1nc[nH]n1,12.8% (inactive)
15,c1ccc2c(c1)CCCC2,-5.84% (inactive)
16,CCCSC(=O)Cl,-4.21% (inactive)
17,Clc1cccc(C(Cl)(Cl)Cl)n1,1.86% (inactive) and -5.38% (inactive)
18,O=NN(c1ccccc1)c1ccccc1,-4.67% (inactive) and 8.95% (inactive)
19,C1CCC2CCCCC2C1 (stereo unspecified),2.05% (inactive)
20,CC(O)CCl (stereo unspecified),-0.544% (inactive) and -11.8% (inactive)

# Assay: qHTS assay for cell viability of HEK293 cells (AID 743288; active = well fitted curve in the direction sought with a large enough effect; an effect the other way counts as inactive or inconclusive; also: nearly all actives have a fitted effect of over 50% in size)
# Details: ATP luminescence (CellTiter-Glo), 18 h; max response: hits give low values
# Procedure, shortened: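 Total intracellular ATP, measured with a luciferase-coupled reagent, indicates the number of viable HEK293 cells. Exposure to test chemicals lasts 18 h at 37 C in 1,536-well format at 2,000 cells/well.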
row,SMILES,max response
1,CCOP(=S)(OCC)SCSC(C)(C)C,-9.58% (inactive) and -1.13% (inactive)
2,C=C(C)C#N,-2.82% (inactive) and -11% (inactive)
3,CCSC(=O)Cl,-2.01% (inactive)
4,Cc1cccc([N+](=O)[O-])c1,-6% (inactive) and -15.6% (inactive)
5,Nc1c(Cl)c(Cl)nc(C(=O)O)c1Cl,-0.605% (inactive) and -10.4% (inactive) and -8.99% (inactive)
6,CC(C)(C)OOC(C)(C)C,1.9% (inactive)
7,Cc1ccc([N+](=O)[O-])cc1C,-0.535% (inactive) and -15% (inactive)
8,O=[N+]([O-])c1ccc(Cl)c(Cl)c1,7.83% (inactive)
9,C=CC(=C)C,2.66% (inactive)
10,Nc1ccccc1Cl,-8.45% (inactive)
11,Clc1ccc2ccccc2c1,3.91% (inactive)
12,Clc1nc(Cl)nc(Nc2ccccc2Cl)n1,1.75% (inactive) and 3.89% (inactive)
13,CC(C)(c1ccccc1)c1ccc(O)cc1,-13.3% (inactive) and 1.83% (inactive)
14,CCN(CC)c1ccccc1,-9.99% (inactive)
15,S=C=Nc1cccc2ccccc12,0.149% (inactive)
16,C=CCOC(C)=O,-4.78% (inactive)
17,NC(=S)Nc1ccccc1,-1.42% (inactive) and -0.575% (inactive) and -4.82% (inactive)
18,O=C(Cl)/C=C/C(=O)Cl,1.49% (inactive)
19,C=C(Cl)Cl,-0.763% (inactive)
20,ClCBr,4.95% (inactive)
21,COc1ccc(C=O)cc1OC,-6.04% (inactive) and -11.4% (inactive)
22,c1nc[nH]n1,-0.284% (inactive)
23,c1ccc2c(c1)CCCC2,-7.83% (inactive)
